Results taken from PubChem BioAssay (NCATS).
Active and inactive are the calls of the source. A call without a number means that no potency is given here. Calls follow the shape of the dose curve; as a rule, active = well fitted curve in the direction sought with a large enough effect; inconclusive = small, poorly fitted or top-dose-only effect, or another doubt; inactive = no such curve, though single readings can be large or run the other way. Starred links: 1 amine or outer side, 2 acyl side, 3 side chain; linkers in the order of their positions; H or OH if unused. Positions of bridges follow the written chain, without caps; N, C: chain ends. Non-standard residues stand in square brackets, D forms with d. Residues, ends and D or L forms follow the SMILES beside them. ξ: configuration not given here. *: point of attachment. X3 = C[C@@H](Oc1ccc([C@H](N[*:1])C(=O)[*:2])cc1)[C@]1(/C=C\C(=O)[*:3])CO1; d(aIle) = CC[C@H](C)[C@@H](N)C(=O)O; X2 = CC(C)[C@@H](O)C(C)C(=O)*; ξNMeF = CNC(Cc1ccccc1)C(=O)O; ξT = CC(O)C(N)C(=O)O; ξS = NC(CO)C(=O)O

Assay: qHTS for ATAD5 Agonist screened against the NCATS CANVASS Library (AID 1347367);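 also: luciferase reporter driven by ATAD5 which rises upon DNA damage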
Conditions: HEK293T ATAD5-luciferase reporter, luminescence, 16 h; series mostly up to 46.1 µM
From the text: Natural products and their derivatives continue to be wellsprings of nascent therapeutic potential. However, many laboratories have limited resources for biological evaluation, leaving their previously isolated or synthesized compounds largely or completely untested. To address this issue, the Canvass library of natural products was assembled (https://tripod.nih.gov/canvass), in collaboration with academic and industry researchers, for quantitative high-throughput screening (qHTS) across a diverse set of cell-based and biochemical assays. The pure (>85% purity by liquid chromatography/mass spectrometry [LC/MS]) Canvass library of 346 natural products were submitted by 45 academic laboratories and companies around the world. We collected pure natural products to circumvent deconvolution and structure elucidation due to time and resource limitations. The library was formatted into 1536-well plates and evaluated in 50 qHTS (in an 11-pnt concentration series) bioassays with broad scope of disease-relevant mechanisms. The resulting data set from 50 different assays was then systematically analyzed to identify overall trends and specific natural products with interesting biological activities. Reported herein are the results of each individual qHTS and their corresponding assay protocol. Human ATAD5 is a biomarker for identifying gentoxic compounds because ATAD5 protein levels increase post-transcriptionally in response to DNA damage. A cell-based assay is used to detect DNA damage inducers and genotoxic compounds as well. The assay is based upon a luciferase reporter gene under control of ATAD5 that has been stably integrated into HEK 293T cells. Luminescence intensity is proportional to ATAD5 expression. National Center for Advancing Translational Sciences (NCATS), Rockville, MD National Institute of Health (NIH), Bethesda, Maryland
ATAD5 Agonist assay protocol: 1. In a 1536 well, tissue culture treated white solid bottom plates (Greiner Bio-One North America), 5 uL of HEK293T-ATAD5 cell solution (2000 cells / well) was dispensed using the Multidrop Combi dispenser (Thermo Fisher Scientific). 2. The assay plates were incubated for 5hr at 37C, 5% CO2 to allow the cells to acclimate and attach. 3. Controls and compounds were pin transferred (~23 nL volume) to the assay plates via Wako Pin-tool (Wako Automation, Richmond VA) equipped with a 1536 pin head. The compounds were transferred to columns 5-48 resulting in a final concentration ranging from 0.6nM to 92uM. Methyl methanesulfonate (MMS) was used as a control in various concentrations (columns 1: dose response, column2: 0.7mM, and column3: 0.6mM). DMSO (0.46% final concentration was used as a negative control. 4. The assay plates were further incubated in the dark at 37C, 5% CO2 for 16hr. 5. To measure cell viability, 1uL of CellTiter-Fluor (Promega) reagent was then added to the assay plates (column 1-48, rows 1-32). The assay plates were incubated in the dark for 1hr at 37C, 5% CO2. 6. A first readout of fluorescence signal was acquired via the ViewLux (PerkinElmer) plate reader using filter sets for AFC (380-400nmEx/505Em) and 1 second exposure setting. 7. To measure ATAD5 activation, 4uL of Amplite (AAT Bioquest) reagent was then added to the assay plates (column 1-48, rows 1-32). The assay plates were further incubated in the dark at room temperature for 30min. 8. A second readout of luminescence signal was acquired via the ViewLux plate reader using a clear emission filter, 10 second exposure setting. Fox JT1, et al. High-throughput genotoxicity assay identifies antioxidants as inducers of DNA damage response and cell death. Proc Natl Acad Sci U S A. 2012 Apr 3;109(14):5423-8.
Potency is read from the fitted curve at half-maximal effect.

Row | SMILES | Potency
1 | C/C(=C\[C@H](C)C(=O)C[C@H](O)CC1CC(=O)NC(=O)C1)[C@@H]1OC(=O)/C=C/CC/C=C/C=C/[C@@H]1C | inactive
2 | C=C[C@]12C=CCN3CC[C@@]4(c5ccccc5NC(=O)[C@@H]4C1)[C@@H]32 | inactive
3 | CC(C)CC1C(=O)O[C@H](C(C)C)C(=O)N(C)C(CC(C)C)C(=O)O[C@@H](C(C)C)C(=O)N(C)C(CC(C)C)C(=O)O[C@H](C(C)C)C(=O)N(C)C(CC(C)C)C(=O)O[C@@H](C(C)C)C(=O)N1C (stereo not given in full) | inactive
4 | C=CC(C)(C)[C@@]12C[C@H]3C(=O)N/C(=C\c4cnc[nH]4)C(=O)N3[C@@H]1Nc1ccccc12 | inactive
5 | CC[C@H]1CN2CCc3c([nH]c4cccc(OC)c34)[C@@H]2C[C@@H]1/C(=C\OC)C(=O)OC | inactive
6 | COC1=C(C2=C(OC)C(=O)c3cc4c(c(O)c3C2=O)C(=O)O[C@H](C)C4)C(=O)c2c(cc3c(c2O)C(=O)O[C@H](C)C3)C1=O | inactive
7 | C[C@]12CC(O)C3[C@@H](CC[C@@H]4C[C@@H](O)CC[C@]34CO)[C@@]1(O)CC[C@@H]2C1=CC(=O)OC1 (stereo not given in full) | inactive
8 | C/C=C1/CN2CC[C@@]34c5ccccc5N(C)[C@@H]3[C@@H]2C[C@@H]1[C@H]4C(=O)OC | inactive
9 | CC[C@H](C)[C@H]1NC(=O)[C@@H](NC(=O)C(C)[C@H](O)C(C)C)[C@@H](C)OC(=O)C2COC(=O)CNC(=O)/C=C\[C@]3(CO3)[C@@H](C)Oc3ccc(cc3)[C@H](NC1=O)C(=O)N(C)C(Cc1ccccc1)C(=O)NC(C(C)O)C(=O)N2 (stereo not given in full) (X2-T[d(aIle)][X3][ξNMeF][ξT][ξS]; ester 1-C; linker 3-6 via G) | inactive
10 | C/C=C1/CN2C3CC1C1=CCC(=O)N4c5ccccc5[C@@]3(C[C@@H]2C2=C[C@H]3C5CC6N(CC[C@@]67c6ccccc6N(C2=O)[C@@H]37)C/C5=C/C)[C@H]14 (stereo not given in full) | inactive
11 | CO[C@H]1[C@H](O[C@H]2CC[C@]3(C=O)[C@H]4CC[C@]5(C)[C@@H](C6=CC(=O)OC6)CC[C@]5(O)[C@@H]4CC[C@]3(O)C2)O[C@H](C)[C@H](O)[C@@H]1OC | inactive
12 | COC1C(O)C(C)OC(OC2C(Oc3cccc4c(O)c5c(=O)oc6ccc(C)c7c(=O)oc(c34)c5c67)OC(C)C(O)C2O)C1O (stereo not given) | inactive
13 | CC[C@@H]1CN2CCC3(Nc4cccc(OC)c4C3=O)[C@@H]2C[C@@H]1/C(=C\OC)C(=O)OC (stereo not given in full) | inactive
14 | CCCCC1CC[C@H]2CCCC(CCC)N12 (stereo not given in full) | inactive
15 | CO[C@@H](/C=C/CC/C=C/C(=O)O)[C@@H](O)[C@H](C)/C=C(\C)[C@H](O)[C@H](C)C(=O)CCCC1CC(=O)NC(=O)C1 | inactive
16 | C=C[C@H]1CN2CCc3c([nH]c4cccc(OC)c34)[C@@H]2C[C@@H]1/C(=C\OC)C(=O)OC | inactive
17 | CC[C@@H]1CN2CCc3c([nH]c4cccc(OC)c34)[C@@H]2C[C@@H]1/C(=C\OC)C(=O)OC | inactive
18 | C1=C2CCCN[C@H]2C2CC1[C@H]1CCCCN1C2 (stereo not given in full) | inactive

Row | SMILES | Potency
19 | c1ccc2nc3c(cc2c1)[nH]c1ccccc13 | inactive
20 | CO[C@H]([C@@H](C)[C@H]1O[C@]1(C)C[C@H](C)/C=C/C=C(\C)[C@H]1O[C@@H](CC(=O)O)CC[C@@H]1C)[C@@H](C)O | 0.0467 µM (active)
21 | C[N+](C)(C)CCc1c[nH]c2ccccc12 | inactive
22 | C/C=C(\C)C(=O)O[C@@H]1[C@@H](O)[C@@H]2O[C@H]3[C@H](O[C@@H](CCCCC)CCCCCCC(=O)CCC(=O)OC[C@@H](O2)[C@H]1OC(=O)/C=C/c1ccccc1)O[C@H](C)[C@H](OC(C)=O)[C@@H]3O | inactive
23 | C[C@]12CCC3[C@@H](CC[C@@H]4C[C@@H](O)CC[C@]34CO)[C@@]1(O)CC[C@@H]2C1=CC(=O)OC1 (stereo not given in full) | inactive
24 | CCCC[C@@H]1CC[C@H]2CCCC(CCCO)N12 (stereo not given in full) | inactive
25 | C/C=C1/CN2CC[C@]34C(=C(C(=O)OC)[C@H]1C[C@H]23)Nc1ccccc14 | inactive
26 | C[C@]12CC(O)C3[C@@H](CCC4C[C@@H](O)CC[C@@]43CO)[C@@]1(O)CC[C@@H]2C1=CC(=O)OC1 (stereo not given in full) | inactive
27 | CCCC[C@@H](C)/C=C1/CN2CCC[C@H]2[C@@](C)(O)[C@@H]1O | inactive
28 | C=CC(C)(C)[C@@]12C[C@H]3C(=O)N/C(=C/c4cnc[nH]4)C(=O)N3[C@@H]1Nc1ccccc12 | inactive
29 | CO[C@H]1C[C@H](O[C@H]2[C@@H](O)C[C@H](O[C@H]3CC[C@]4(C=O)[C@H]5CC[C@]6(C)C(C7=CC(=O)OC7)CC[C@]6(O)[C@@H]5CC[C@]4(O)C3)O[C@@H]2C)O[C@H](C)[C@H]1O[C@H]1C[C@@H](OC)[C@@H](O[C@@H]2O[C@H](CO)[C@@H](O)[C@H](O)[C@H]2O)[C@@H](C)O1 (stereo not given in full) | inactive
30 | CO[C@@]12c3c(C)cc(O)c4c(=O)occ(c34)C(=O)[C@@H]1[C@]13COC(=O)c4c(O)cc(C)c(c41)C(=O)[C@H]2[C@@H]3OC(C)=O | inactive
31 | CCC(=O)N[C@@H](C[C@H](C)C(Cl)(Cl)Cl)C(=O)N1C(=O)C=C(OC)[C@@H]1C[C@H](C)C(Cl)Cl | inactive
32 | C=C(C)[C@H]1C(=O)c2c3c(cc4c5c(n1c24)[C@@]1(C)[C@@H](CC[C@H]2[C@](C)(/C=C/C=C(\C)C(=O)O)[C@@H](O)CC[C@@]21C)C5)C1=CC(C)(C)OC(C)(C)[C@H]1[C@@H]3O | inactive
33 | CC[C@]12C=CCN3CC[C@]4(C(=C(C(=O)OC)C1)Nc1ccccc14)[C@@H]32 | inactive
34 | C/C=C/[C@@H]1[C@H]2C[C@@H](C)CC[C@@H]2C(C)=C[C@H]1C(=O)c1c(O)c(-c2ccc(O)cc2)c[nH]c1=O | inactive
35 | O[C@H]1C=C[C@@]23CCN(Cc4cc5c(cc42)OCO5)[C@@H]3C1 | inactive
